Data as given in PubChem BioAssay (Tox21).
“And” between values parts separate entries of the source, which are not always exact repeats. Equal entries are not always repeated. Results filed as inconclusive are left out. The source made the active and inactive calls. Calls follow the shape of the dose curve; as a rule, active = well fitted cell-killing curve with a large enough effect in the repeat runs; inconclusive = weak or mixed curves, or effect the other way; inactive = flat fitted curve, though single readings scatter.
Potency is read from the fitted curve at half-maximal effect.

Assay: Human pregnane X receptor (PXR) small molecule agonists, qHTS cell viability counter screen (AID 1346977); also: nearly all actives have a fitted effect of over 50% in size
Settings: PXR-Luc HepG2 viability, CellTiter-Fluor, 24 h; series mostly up to 92.4 µM
From the text: U.S. Tox21 Program National Center for Advancing Translational Sciences [NCATS] NIH Chemical Genomics Center [NCGC] U.S. Environmental Protection Agency [EPA] National Institutes of Environmental Health Sciences [NIEHS] National Toxicology Program [NTP] U.S. Food and Drug Administration [FDA] Tox21 Assay Overview: The human pregnane X receptor (hPXR) regulates the expression of several drug metabolizing enzymes and induction of these proteins is a major mechanism for developing drug resistance in cancer. One such key enzyme catalyzing the drug metabolism is cytochrome P450 3A4 (CYP3A4). Changes in CYP3A4 expression affect drug metabolism, thereby reducing the therapeutic efficacy and altering toxicological response to a drug and which finally causes adverse drug interaction. To screen Tox21 libraries for compounds that activate hPXR-mediated CYP3A4 gene expression, PXR-Luc HepG2 cells were used. Also cytotoxicity of the compounds was tested in parallel by measuring the cell viability using CellTiter-Fluor assay system in the same wells.
Tox21 Assay Protocol Summary: PXR-Luc HepG2 cells were dispensed at 2,000 per well in 5uL of assay medium containing 5% charcoal-stripped FBS into white solid bottom 1536-well plates (Corning Life Sciences, Corning, NY) using a Multidrop Combi (Thermo Scientific, Waltham, MA) dispenser. The assay plates were incubated at 37 C and 5% CO2 for 5hr, and then 23nL of compounds dissolved in DMSO and positive control were transferred using a Pintool station (Wako, San Diego, CA). The assay plates were incubated at 37C and 5% CO2 for 24hr. For cytotoxicity read, after 23hr incubation at 37C, 1uL CellTiter-Fluor reagent (Promega Corporation, Madison, WI) was added to each well of the assay plates using Flying Reagent Dispenser (FRD, Aurora Discovery, San Diego, CA). After 1hr incubation at 37C and 5% CO2, the fluorescence signal was quantified using a ViewLux plate reader (PerkinElmer, Shelton, CT).
With `O=C(Oc1ccccc1)c1ccccc1C(=O)Oc1ccccc1` the Potency was “inactive”.
With `Oc1ccc(Cl)cc1Sc1cc(Cl)ccc1O` the Potency was 15.3 µM (active).
In the case of `CCCCCCCCCCC=O`, the Potency was “inactive”.
In the case of `Cc1cc(C2CCCCC2)n(O)c(=O)c1`, the Potency was 26.6 µM (active).
With `CCN(Cc1cccnc1)C(=O)c1cccc(Cl)c1[C@]1(C)C(=O)N(Cc2ccc(OC)cc2OC)c2ccc(Cl)cc21` the Potency was 25.5 µM (active).
For `CC1=NC(C)OC1C` (stereo not given), the Potency was “inactive”.
With `CC(C)(C)C1CCC(CC2=C(O)c3ccccc3C(=O)C2=O)CC1` (stereo not given) the Potency was 10.6 µM (active).
With `CC(C)(C)c1ccc(C(=O)CCCN2CCC(OC(c3ccccc3)c3ccccc3)CC2)cc1` the Potency was 21.1 µM (active).
For `N=C1N=C(N)c2ccccc21`, the Potency was 27.3 µM (active).
In the case of `CC1=C(C(=O)OC(C)C)C(c2cccc([N+](=O)[O-])c2)C(C(=O)OC2CN(C(c3ccccc3)c3ccccc3)C2)=C(N)N1` (stereo not given), the Potency was 16.8 µM (active).
For `O=[N+]([O-])c1cc(Cl)c(Cl)c(Cl)c1Cl`, the Potency was “inactive”.
In the case of `Cc1cc(CCN2CCN(c3nsc4ccccc34)CC2)cc2c1NC(=O)CC2(C)C`, the Potency was 27.3 µM (active).
For `NNc1nc(-c2ccc([N+](=O)[O-])cc2)cs1`, the Potency was 27.3 µM (active).
With `CCCCCCCCCCCC(=O)NCCCN(C)C` the Potency was 38.6 µM (active).
For `CC(C)CCCCCCCCCCCCCCC(=O)O`, the Potency was “inactive”.
For `CC[C@H]1O[C@]2(CC[C@@H]1C)C[C@@H]1C[C@@H](C/C=C(\C)C[C@@H](C)/C=C/C=C3\CO[C@@H]4[C@H](O)C(C)=C[C@@H](C(=O)O1)[C@]34O)O2`, the Potency was 27.1 µM (active).
For `COc1ccc(C(=O)/C(Br)=C\C(=O)O)cc1`, the Potency was 61.1 µM (active).
For `C=CC(=O)OCC(CO)(COC(=O)C=C)COC(=O)C=C`, the Potency was 17.8 µM (active) and 21.7 µM (active).
For `O=[N+]([O-])c1ccccc1Nc1ccccc1`, the Potency was “inactive”.
In the case of `O=c1cc(-c2ccc(O)cc2)oc2cc(O)cc(O)c12`, the Potency was 39.8 µM (active) and 27.3 µM (active).
For `OCCCCCCCCCCCCBr`, the Potency was “inactive”.
For `O=c1cccccc1O`, the Potency was “inactive”.
With `O=C(Nc1cccc(Cl)c1)OCC#CCCl` the Potency was 54.5 µM (active).
With `NC(=O)CC[C@@H]1NC(=O)[C@H](Cc2ccccc2)NC(=O)[C@H](Cc2ccc(O)cc2)NC(=O)CCSSC[C@@H](C(=O)N2CCC[C@H]2C(=O)N[C@@H](CCCN=C(N)N)C(=O)NCC(N)=O)NC(=O)[C@H](CC(N)=O)NC1=O` the Potency was “inactive”.
With `C[C@H](CCC(=O)O)[C@H]1CC[C@H]2[C@@H]3CC[C@@H]4C[C@H](O)CC[C@]4(C)[C@H]3CC[C@]12C` the Potency was “inactive”.
For `CC(C)(C)C(=O)OCOC(=O)C1N2C(=O)CC2S(=O)(=O)C1(C)C` (stereo not given), the Potency was “inactive”.
In the case of `CC(=O)S[C@@H]1CC2=CC(=O)CC[C@]2(C)[C@H]2CC[C@@]3(C)[C@@H](CC[C@@]34CCC(=O)O4)[C@H]12`, the Potency was “inactive”.
For `Cc1cccc(CN2CCN(C(c3ccccc3)c3ccc(Cl)cc3)CC2)c1` (stereo not given), the Potency was “inactive”.
In the case of `CCN(CC)CCNC(=O)c1c(C)[nH]c(/C=C2\C(=O)Nc3ccc(F)cc32)c1C`, the Potency was 11.9 µM (active).
For `O=C(N/N=C/c1ccccc1O)c1ccncc1`, the Potency was “inactive”.
With `CCC(C)Nc1ccc(NC(C)CC)cc1` (stereo not given) the Potency was 12.4 µM (active).
With `On1ccccc1=S` the Potency was 0.762 µM (active).
With `CNCc1cc(F)ccc1Oc1ccc(Cl)c(Cl)c1` the Potency was 61.1 µM (active).
With `Cc1cccc2c1cc1ccc3cccc4ccc2c1c34` the Potency was “inactive”.
For `COc1cc(-c2ccc(N=C=O)c(OC)c2)ccc1N=C=O`, the Potency was “inactive”.
In the case of `CN(C)c1ccc(SC#N)cc1`, the Potency was “inactive”.
In the case of `CCN(C(=O)N(CC)c1ccccc1)c1ccccc1`, the Potency was “inactive”.
With `CCCCCCCC/C=C/CCCCCCCC1=NCCN1CCO` the Potency was 68.6 µM (active).
In the case of `O=C(c1ccc(O)cc1O)c1ccc(O)cc1O`, the Potency was “inactive”.
With `COC(=O)C1=C(C)NC(C)=C(C(=O)OCC(C)C)C1c1ccccc1[N+](=O)[O-]` (stereo not given) the Potency was 61.1 µM (active).
